About 79,000 compounds went through this panel and 15% of them were active in at least one assay; those are over-represented in the sample as a whole. Unmarked numbers belong to inactive results. Calls of active or inactive are those of the source. Rule as the data show it: active = growth inhibition above about 70%; inactive = the rest.

A short description of experiment [1]: NCI Yeast Anticancer Drug Screen. Data for the rad50 strain (AID 155).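 Also: 0% = growth of vehicle-only cultures of the same strain.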 Conditions: S. cerevisiae rad50 strain growth inhibition, stronger effect = higher value. The procedure, abridged: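 Readout: growth inhibition relative to vehicle-treated cultures. Compound exposure was carried out in a genetically defined yeast strain deficient in DNA damage repair.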
Experiment [2] can be described thus: NCI Yeast Anticancer Drug Screen. Data for the mec2-1 strain (AID 157). Particulars: S. cerevisiae mec2-1 strain, stronger effect = higher value. The procedure, abridged: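 Cells of the genetically defined mec2-1 yeast strain are incubated with test compound. Inhibition of growth is calculated against vehicle-treated controls.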
Experiment [3] is described as follows: NCI Yeast Anticancer Drug Screen. Data for the sgs1 mgt1 strain (AID 161).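 Also: 0% = growth of cultures given vehicle only.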 Particulars: S. cerevisiae sgs1 mgt1 strain, stronger effect = higher value. The procedure, abridged: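 Read-out: growth inhibition vs vehicle controls. Cells: mutant yeast strain deficient in DNA damage repair.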
Experiment [4] can be described thus: NCI Yeast Anticancer Drug Screen. Data for the cln2 rad14 strain (AID 165).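 Also: 0% = growth equal to vehicle treated cultures.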 Conditions: S. cerevisiae cln2 rad14 strain, stronger effect = higher value. In short, it runs like this: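 The screen exposed genetically defined yeast (cln2 rad14) to test compounds and scored growth inhibition relative to vehicle-treated controls.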
The nature of experiment [5]: NCI Yeast Anticancer Drug Screen. Data for the bub3 strain (AID 167). Particulars: S. cerevisiae bub3 mutant strain, stronger effect = higher value. In short, it runs like this:
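Readout: yeast growth inhibition, expressed relative to vehicle-only wells. The test organism is a mutant strain from a panel with lesions in DNA repair or checkpoint genes.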

The nature of experiment [6]: NCI Yeast Anticancer Drug Screen. Data for the mlh1 rad18 strain (AID 175). Particulars: S. cerevisiae mlh1 rad18 strain growth inhibition, stronger effect = higher value. In short, it runs like this:
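Compound-treated yeast growth, normalised to vehicle controls. Strain bears defined DNA repair mutations.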

Setting [7] is: at 5.0 µM (retest, dose inferred, filed as 0.5).
Setting [8] is: at 50.0 µM (retest, dose inferred, filed as 5.0).

Turning to `CC(=O)c1nc2ccccc2n1C(C)C(=O)c1ccccc1` (stereo not given), the growth inhibition was 39% in experiment [1] (setting [7]); 37% in experiment [1] (setting [8]); 16.9% in experiment [1] (at 50.0 µM); 23% in experiment [2] (setting [7]); 34% in experiment [2] (setting [8]); 21.6% in experiment [2] (at 50.0 µM). The growth inhibition is 18% in experiment [3] (setting [7]); 74% (active) in experiment [3] (setting [8]); 68.4% in experiment [3] (at 50.0 µM); 33% in experiment [4] (setting [7]); 24% in experiment [4] (setting [8]); 6.15% in experiment [4] (at 50.0 µM). In addition, the growth inhibition is -7% in experiment [5] (setting [7]); 35% in experiment [5] (setting [8]); 37.5% in experiment [5] (at 50.0 µM); 18% in experiment [6] (setting [7]); 30% in experiment [6] (setting [8]); -1.7% in experiment [6] (at 50.0 µM).
In the case of `O=[N+]([O-])c1ccc(N/N=C/c2cccnc2)cc1`, the growth inhibition in experiment [1] (setting [7]) was 20%; in experiment [1] (setting [8]), 49%; in experiment [1] (at 50.0 µM) it was 66.4%; in experiment [2] (setting [7]), -5%; in experiment [2] (setting [8]) it was 6%; in experiment [2] (at 50.0 µM), -12.1%. For the same compound, the growth inhibition in experiment [3] (setting [7]) is 1%; in experiment [3] (setting [8]), 26%; in experiment [3] (at 50.0 µM), 60.1%; in experiment [4] (setting [7]) it was 3%; in experiment [4] (setting [8]), 15%; in experiment [4] (at 50.0 µM), -0.05%. The growth inhibition is 3% in experiment [5] (setting [7]); 44% in experiment [5] (setting [8]); 29.4% in experiment [5] (at 50.0 µM); 9% in experiment [6] (setting [7]); 26% in experiment [6] (setting [8]); 45.5% in experiment [6] (at 50.0 µM).
For the compound `COc1ccc(N2C(=O)C(=O)N(c3ccccc3[N+](=O)[O-])C2=S)cc1`, the growth inhibition in experiment [1] (setting [7]) was 16%; in experiment [1] (setting [8]), 99% (active); in experiment [1] (at 50.0 µM) it was 86.3% (active); in experiment [2] (setting [7]), -10%; in experiment [2] (setting [8]), 96% (active); in experiment [2] (at 50.0 µM), 90% (active). The growth inhibition in experiment [3] (setting [7]) is 7%; in experiment [3] (setting [8]), 98% (active); in experiment [3] (at 50.0 µM), 86.2% (active); in experiment [4] (setting [7]), 16%; in experiment [4] (setting [8]), 94% (active); in experiment [4] (at 50.0 µM), 72.2% (active). In addition, the growth inhibition in experiment [5] (setting [7]) is 7%; in experiment [5] (setting [8]), 98% (active); in experiment [5] (at 50.0 µM), 78.2% (active); in experiment [6] (setting [7]), 3%; in experiment [6] (setting [8]), 98% (active); in experiment [6] (at 50.0 µM), 83.9% (active).
In the case of `COc1nc(NC2OC(CO)C(O)C(O)C2O)c(Cl)c(=O)[nH]1` (stereo not given), the growth inhibition is 1% in experiment [1] (setting [7]); 1% in experiment [1] (setting [8]); 47.5% in experiment [1] (at 50.0 µM); 4% in experiment [2] (setting [7]); 12% in experiment [2] (setting [8]); -0.6% in experiment [2] (at 50.0 µM). The growth inhibition in experiment [3] (setting [7]) was 12%; in experiment [3] (setting [8]) it was 4%; in experiment [3] (at 50.0 µM) it was 24.1%; in experiment [4] (setting [7]), 7%; in experiment [4] (setting [8]), 11%; in experiment [4] (at 50.0 µM) it was 20.6%. The growth inhibition was 4% in experiment [5] (setting [7]); 14% in experiment [5] (setting [8]); 15.3% in experiment [5] (at 50.0 µM); 4% in experiment [6] (setting [7]); 5% in experiment [6] (setting [8]); 1.65% in experiment [6] (at 50.0 µM).
With `Cc1ccc2c(c1)C1(SC(C)C(=O)N1c1ccc(F)cc1)C(=O)N2` (stereo not given), the growth inhibition was 11% in experiment [1] (setting [7]); 98% (active) in experiment [1] (setting [8]); 99% (active) in experiment [1] (at 50.0 µM); 15% in experiment [2] (setting [7]); 99% (active) in experiment [2] (setting [8]); 98.8% (active) in experiment [2] (at 50.0 µM). For the same compound, the growth inhibition in experiment [3] (setting [7]) is 14%; in experiment [3] (setting [8]), 98% (active); in experiment [3] (at 50.0 µM) it was 98.8% (active); in experiment [4] (setting [7]), 11%; in experiment [4] (setting [8]), 98% (active); in experiment [4] (at 50.0 µM) it was 97.8% (active). Besides, the growth inhibition is 10% in experiment [5] (setting [7]); 99% (active) in experiment [5] (setting [8]); 98.6% (active) in experiment [5] (at 50.0 µM); 11% in experiment [6] (setting [7]); 99% (active) in experiment [6] (setting [8]); 99% (active) in experiment [6] (at 50.0 µM).
Regarding `CC(CCOP(=O)(O)OCCC(C)CC(C)(C)C)CC(C)(C)C` (stereo not given), the growth inhibition in experiment [1] (setting [7]) is -3%; in experiment [1] (setting [8]), 20%; in experiment [1] (at 50.0 µM), 11.8%; in experiment [2] (setting [7]), -9%; in experiment [2] (setting [8]), 13%; in experiment [2] (at 50.0 µM), 62.6%. In addition, the growth inhibition in experiment [3] (setting [7]) was -4%; in experiment [3] (setting [8]) it was 52%; in experiment [3] (at 50.0 µM) it was 35.4%; in experiment [4] (setting [7]), -2%; in experiment [4] (setting [8]) it was 45%; in experiment [4] (at 50.0 µM) it was 51%. Moreover, the growth inhibition in experiment [5] (setting [7]) was -19%; in experiment [5] (setting [8]), 10%; in experiment [5] (at 50.0 µM) it was 71.4% (active); in experiment [6] (setting [7]), 3%; in experiment [6] (setting [8]) it was 19%; in experiment [6] (at 50.0 µM) it was 47.8%.
Take `CCCCCN1C(=O)CC(C(=O)OCC)=C1C`: the growth inhibition is 3% in experiment [1] (setting [7]); -14% in experiment [1] (setting [8]); -12% in experiment [1] (at 50.0 µM); -3% in experiment [2] (setting [7]); -8% in experiment [2] (setting [8]); -17.2% in experiment [2] (at 50.0 µM). For the same compound, the growth inhibition in experiment [3] (setting [7]) is -4%; in experiment [3] (setting [8]), -14%; in experiment [3] (at 50.0 µM), -23.9%; in experiment [4] (setting [7]), -9%; in experiment [4] (setting [8]) it was 1%; in experiment [4] (at 50.0 µM), 76.5% (active). The growth inhibition in experiment [5] (setting [7]) is -3%; in experiment [5] (setting [8]), 3%; in experiment [5] (at 50.0 µM) it was 30.3%; in experiment [6] (setting [7]), 1%; in experiment [6] (setting [8]), -10%; in experiment [6] (at 50.0 µM) it was 9.1%.
Turning to `O=c1oc2c/c(=C\c3ccccc3)c(=O)c3cccc1c3-2`, the growth inhibition in experiment [1] (setting [7]) is -6%; in experiment [1] (setting [8]), 97% (active); in experiment [1] (at 50.0 µM), 84.4% (active); in experiment [2] (setting [7]), -2%; in experiment [2] (setting [8]) it was 95% (active); in experiment [2] (at 50.0 µM) it was 88.7% (active). The growth inhibition in experiment [3] (setting [7]) was 12%; in experiment [3] (setting [8]), 97% (active); in experiment [3] (at 50.0 µM), 81.2% (active); in experiment [4] (setting [7]) it was -7%; in experiment [4] (setting [8]) it was 96% (active); in experiment [4] (at 50.0 µM), 87.2% (active). The growth inhibition is -7% in experiment [5] (setting [7]); 96% (active) in experiment [5] (setting [8]); 86.7% (active) in experiment [5] (at 50.0 µM); 28% in experiment [6] (setting [7]); 96% (active) in experiment [6] (setting [8]); 78.7% (active) in experiment [6] (at 50.0 µM).
With `O=[N+]([O-])c1ccc2c(c1)[nH]c1ccccc12`, the growth inhibition in experiment [1] (setting [7]) was -138%; in experiment [1] (setting [8]), 36%; in experiment [1] (at 50.0 µM), 93.2% (active); in experiment [2] (setting [7]), -45%; in experiment [2] (setting [8]), -32%; in experiment [2] (at 50.0 µM), 40.1%. Also, the growth inhibition in experiment [3] (setting [7]) was -65%; in experiment [3] (setting [8]), -11%; in experiment [3] (at 50.0 µM), 73.8% (active); in experiment [4] (setting [7]), -57%; in experiment [4] (setting [8]), -63%; in experiment [4] (at 50.0 µM), 68.6%. Besides, the growth inhibition in experiment [5] (setting [7]) was -66%; in experiment [5] (setting [8]), -40%; in experiment [5] (at 50.0 µM) it was 69.2%; in experiment [6] (setting [7]), -139%; in experiment [6] (setting [8]) it was -10%; in experiment [6] (at 50.0 µM), 89% (active).
As to `CSc1nc2nn(Cc3ccccc3)cc2c(=O)[nH]1`, the growth inhibition in experiment [1] (setting [7]) was -6%; in experiment [1] (setting [8]), 22%; in experiment [1] (at 50.0 µM), -7.95%; in experiment [2] (setting [7]), 10%; in experiment [2] (setting [8]), 19%; in experiment [2] (at 50.0 µM), -4.85%. The growth inhibition is 9% in experiment [3] (setting [7]); 21% in experiment [3] (setting [8]); 2.4% in experiment [3] (at 50.0 µM); 17% in experiment [4] (setting [7]); 50% in experiment [4] (setting [8]); -22.8% in experiment [4] (at 50.0 µM). For the same compound, the growth inhibition was 27% in experiment [5] (setting [7]); 47% in experiment [5] (setting [8]); -9.9% in experiment [5] (at 50.0 µM); 20% in experiment [6] (setting [7]); 39% in experiment [6] (setting [8]); 11.8% in experiment [6] (at 50.0 µM).
